The values below come from PubChem BioAssay AID1851 (National Center for Advancing Translational Sciences (NCATS), 2009).

Hit rate of the full screen: of about 16,000 compounds, about 5,100 (32%) were called active. Another 25% or so got no clear call; they are omitted. Some of the results follow. Unmarked numbers belong to inactive results. Calls come from the whole dose curve; as a rule, active = well fitted curve in the direction sought with a large enough effect; inconclusive = small, poorly fitted or top-dose-only effect, or effect the other way; inactive = no such curve, though single readings can be large or run the other way.
% is set by controls: 0 for no effect and ±100 for the full control effect.

For the assay, the target named is Cytochrome P450 3A4 (Homo sapiens) (UniProt P08684). The experiment in a line: Cytochrome panel assay with activity outcomes. Conditions: recombinant CYP, pro-luciferin dealkylation, luminescence, p450-cyp3a4; series mostly up to 57.1 µM; activity, negative = inhibition: at the top concentration.
Chain of Cytochrome P450 3A4 (Homo sapiens) (P08684 whole entry, looked up): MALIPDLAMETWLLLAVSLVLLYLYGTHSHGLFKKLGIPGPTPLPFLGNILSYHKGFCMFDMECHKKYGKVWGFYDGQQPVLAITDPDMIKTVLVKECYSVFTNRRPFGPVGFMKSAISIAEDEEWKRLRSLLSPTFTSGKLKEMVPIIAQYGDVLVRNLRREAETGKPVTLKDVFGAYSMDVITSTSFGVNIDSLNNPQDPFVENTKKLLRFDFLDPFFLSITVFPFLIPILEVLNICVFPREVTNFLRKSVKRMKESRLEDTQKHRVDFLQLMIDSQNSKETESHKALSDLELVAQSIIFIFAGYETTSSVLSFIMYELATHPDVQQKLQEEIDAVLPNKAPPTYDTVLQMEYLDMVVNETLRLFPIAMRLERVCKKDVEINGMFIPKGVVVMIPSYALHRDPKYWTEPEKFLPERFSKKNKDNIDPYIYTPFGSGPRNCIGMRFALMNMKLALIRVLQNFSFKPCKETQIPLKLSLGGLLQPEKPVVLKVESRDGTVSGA
`CCOc1ccc(N(C(C)C(=O)N/N=C(\C)c2cccc(NC(=O)c3ccccc3)c2)S(C)(=O)=O)cc1` (stereo not given): the “activity, negative = inhibition” value is -20.9% [at 2.29 µM]. Take `COc1ncnc(NS(=O)(=O)c2ccc(N)cc2)c1OC`: the activity, negative = inhibition was -8.96% [at 25.6 µM]. On to `COc1ccccc1-c1ccc2ncnc(Nc3ccccc3)c2c1`, for which the AC50 is 12.6 µM (active). Take `Cc1cccc(C(=O)NNC(=O)C2CCCO2)c1` (stereo not given): the “activity, negative = inhibition” value is -2.87%. In general, AC50 refers to the concentration at which the activity in the assay is half-maximal.

With `CCOC(=O)c1cnn(-c2nc(-c3cccc(F)c3)cs2)c1C(F)(F)F`, the “activity, negative = inhibition” value is 29.3%. As to `O=C(COC(=O)c1cccnc1)c1ccc(Cl)c(Cl)c1`, the AC50 was 0.562 µM (active). Consider `COc1ccc(CNc2ccnc(-c3ccc4c(c3)OCO4)n2)c(OC)c1`, for which the AC50 was 1 µM (active). As to `CCOC(=O)C1CCCN(C(=O)/C=C/c2cccc([N+](=O)[O-])c2)C1` (stereo not given), the activity, negative = inhibition was 3.28% [at 2.29 µM]. As to `N#C/C(=C\c1ccc(O)c(O)c1)C(N)=O`, the “activity, negative = inhibition” value was -22.9%. Take `CCCNC(=O)N1N=C(c2ccc(N)cc2)c2cc3c(cc2[C@H]1C)OCO3`: the concentration at half-maximal activity (AC50) is 1.26 µM (active). As for `C[C@]1(OC(=O)/C=C\c2ccccc2)C[C@@H](O)[C@@]2(O)C=CO[C@@H](O[C@H]3O[C@@H](CO)[C@@H](O)[C@@H](O)[C@@H]3O)[C@H]21`, the activity, negative = inhibition is 9.79% [at 25.6 µM]. With `c1ccc(CNc2ncnc3ccc(-c4ccc5c(c4)OCO5)cc23)cc1`, the AC50 is 2 µM (active). For `COc1ccc(-n2c(=O)cnc3cnc(N4CCNCC4)nc32)cc1`, the “activity, negative = inhibition” value is -14.3%. Regarding `N[C@@H](CSCc1ccc(I)cc1)C(=O)O`, the activity, negative = inhibition is -8.11% [at 11.4 µM]. As to `FC(F)(F)c1ccccc1-c1cncnc1NCc1cccs1`, the concentration at half-maximal activity (AC50) was 0.251 µM (active).

As for `FC(F)(F)c1ccccc1-c1nccc(NCc2cccs2)n1`, the AC50 was 2 µM (active).

Take `CCCCNS(=O)(=O)c1ccc(OC)c(Cl)c1Cl`: the AC50 was 11.2 µM (active). `CC(=O)OC[C@@H]1O[C@@H](O/N=C2/C[C@@H](O)[C@@H](O)[C@@H]3[C@@H]4C(=O)N(C(C)(C)C)C(=O)[C@H]4CC[C@@H]23)[C@H](OC(C)=O)[C@H](OC(C)=O)[C@@H]1OC(C)=O`: the “activity, negative = inhibition” value was -3.46% [at 11.4 µM]. For `COc1ccc2[nH]cc(CCNc3cc(-c4ccoc4)ncn3)c2c1`, the AC50 is 10 µM (active). Turning to `Cc1sc2ncn(CC(=O)NCCCC(=O)N3CCN(c4ncccn4)CC3)c(=O)c2c1C`, the AC50 is 14.1 µM (active).

As for `CC/C(=N/Nc1ccccc1)c1cnnc(SC)n1`, the AC50 is 25.1 µM (active). On to `O=C(O)[C@@H](O)[C@@H](O)[C@H](O)[C@H](O)CO`, for which the activity, negative = inhibition was -3.9% [at 11.4 µM].

Take `NC1=NC2(CCCCC2)N=C(Nc2ccc(F)cc2F)N1`: the “activity, negative = inhibition” value was -29.4%. Take `Cn1cccc1C(=O)N1CCC2(CC1)CCN(c1ccccn1)CC2`: the “activity, negative = inhibition” value was 27.7%. As to `CCOCC(=O)Nc1cc(-c2cn3cccnc3n2)ccc1C`, the “activity, negative = inhibition” value was 24.8%. Regarding `CN(Cc1ccco1)c1nc(-c2ccc3c(c2)OCO3)nc2ccccc12`, the AC50 is 1.58 µM (active). With `CCSc1nnc(-c2ccccc2NC(C)=O)c(=O)[nH]1`, the “activity, negative = inhibition” value was 13.7%.

With `Cc1ccccc1-c1cncnc1NCCN1CCOCC1`, the AC50 is 1.58 µM (active). As for `COc1ccccc1-c1nc(NCCNC(C)=O)c2ccccc2n1`, the “activity, negative = inhibition” value is -27.3%. As to `Cc1cc(C)c2c(N=NN(C)C)[nH]nc2n1`, the “activity, negative = inhibition” value was -17.7%. Turning to `COc1cccc(CNC(=O)C2CCN(S(=O)(=O)N3CCCCC3)CC2)c1`, the AC50 is 22.4 µM (active). For `CN(C)c1ncc2nc(-c3ccccc3)c(=O)n(Cc3ccc(F)cc3)c2n1`, the “activity, negative = inhibition” value was -18.3%. For the compound `O=C(O)/C(=C\c1ccccc1)c1ccccc1`, the activity, negative = inhibition was -6.04% [at 11.4 µM]. Regarding `COCCNc1ccnc(-c2ccccc2C)n1`, the AC50 result was “inactive”. Turning to `CCCNC(=O)OC[C@@H]1O[C@H](CCO/N=C(\C)CCN2CCCCc3nc(C)c(C)cc32)C=C[C@@H]1Oc1ccc(OC)cc1`, the concentration at half-maximal activity (AC50) was 3.16 µM (active). On to `O=c1[nH][nH]c(C(F)(F)F)c1C=Nc1ccccc1Cl`, for which the “activity, negative = inhibition” value is -10.9%.

In the case of `Cc1nnc(N(C)C(=O)c2ccccn2)s1`, the “activity, negative = inhibition” value is -5.58%. With `Cc1sc(NC(=O)C2CCCCC2C(=O)O)c(C(N)=O)c1C` (stereo not given), the activity, negative = inhibition was 14.4% [at 2.29 µM]. `CC(=O)N1CCc2cc(S(=O)(=O)CCC(=O)Nc3c(C)n(C)n(-c4ccccc4)c3=O)ccc21`: the “activity, negative = inhibition” value is -22.1%. Turning to `CCCn1nc(C(=O)NCC(C)(C)N2CCOCC2)c2ccccc2c1=O`, the AC50 was 7.08 µM (active).

As to `CSc1c(-c2ccccc2)nc2ccc(Cl)cc2c1C(=O)O`, the “activity, negative = inhibition” value is 7.66%. As to `CCCCOC(=O)c1cc2c(cn1)[nH]c1ccccc12`, the concentration at half-maximal activity (AC50) is 25.1 µM (active). For the compound `COc1ccc(OC)c(NC(=O)C(CC(=O)O)NCc2ccco2)c1` (stereo not given), the “activity, negative = inhibition” value was -1.25%. On to `COc1ccc(NC(=O)c2ccc(COc3ccccc3)o2)cc1`, for which the half-maximal activity concentration (AC50) was 22.4 µM (active). As for `COc1ccc2c(c1)CCC1[C@@H]2CCC2(C)[C@@H](NCCCCCCN3C(=O)C=CC3=O)CC[C@@H]12` (stereo not given in full), the “activity, negative = inhibition” value is 3.28%. As for `N#CC(CC(=O)O)=C(c1ccccc1)c1ccccc1`, the activity, negative = inhibition was 5.39% [at 11.4 µM]. For the compound `CCn1c(C)cc(/C=C2\NC(=O)N(Cc3ccc(Cl)cc3)C2=O)c1C`, the concentration at half-maximal activity (AC50) is 1.58 µM (active). For the compound `CCN(CC)c1ccc(SS(=O)(=O)O)cc1`, the “activity, negative = inhibition” value was 22.8%. `COc1ccc(O[C@H]2C=C[C@@H](c3ccccc3)O[C@H]2COC(=O)CC/C(C)=N\O[C@@H](C)c2cn([C@H]3COC[C@H]3O)nn2)cc1`: the AC50 was 3.98 µM (active). Consider `O=C(Nc1c[nH]c(=O)[nH]c1=O)Oc1ccccc1`, for which the activity, negative = inhibition is -22.1% [at 11.4 µM].

`COc1ccc2[nH]cc(CCNc3cc(-c4ccccc4OC)ncn3)c2c1`: the AC50 is 6.31 µM (active). Regarding `CCN(CC)C(=O)c1sc2[nH]c(=S)n(-c3ccccc3)c(=O)c2c1C`, the “activity, negative = inhibition” value is -14.5%.

Turning to `O=C1c2ccccc2C(=O)N1CCCCN(C(=O)c1ccc([N+](=O)[O-])cc1)c1ccc(Cl)cc1`, the concentration at half-maximal activity (AC50) was 25.1 µM (active). With `C=CCN=C(NC#N)SCc1ccccc1`, the activity, negative = inhibition is -3.62% [at 2.29 µM]. Consider `COCCNC(=O)CCCCCn1c(=S)[nH]c2ccccc2c1=O`, for which the AC50 is 8.91 µM (active). Regarding `COc1ccc(C(=O)Oc2cc(/C=N/NS(=O)(=O)c3ccc(C)cc3)ccc2OC)cc1`, the “activity, negative = inhibition” value is -26% [at 2.29 µM]. For the compound `Cn1cccc1C(=O)N1CCC2(CC1)CCN(c1cccc(-c3ccccc3)c1)CC2`, the “activity, negative = inhibition” value was 32.4%. For `CS(=O)(=O)c1ccc([C@H](O)[C@H](CO)NC(=O)C(Cl)Cl)cc1`, the activity, negative = inhibition was -5.21% [at 25.6 µM]. In the case of `COc1cccc([C@@H]2Oc3ccc(OC)cc3/C(=N/OC[C@@H](C)[C@H](OCc3ccccc3)C(C)C)[C@@H]2O)c1`, the concentration at half-maximal activity (AC50) was 3.16 µM (active). In the case of `COc1cccc(NC(=O)c2cc(-c3cccnc3)nc3c(Cl)cccc23)c1`, the AC50 is 2.24 µM (active). Consider `Cn1c(=O)c2[nH]c(CCC(=O)O)nc2n(C)c1=O`, for which the activity, negative = inhibition is -3% [at 11.4 µM].

For the compound `Clc1cccc(C=NC=Nc2cccc(Cl)c2)c1`, the “activity, negative = inhibition” value was -25.5%.

In the case of `Fc1ccc(Nc2ncncc2-c2ccoc2)cc1`, the half-maximal activity concentration (AC50) was 0.501 µM (active).

Consider `Cc1cc(C)nc(Nc2n[nH]c(-c3cccc4ccccc34)n2)n1`, for which the AC50 is 14.1 µM (active).

As for `Cc1ccc2nc(Cc3ccc(N)cc3)[nH]c2c1`, the AC50 is 1.78 µM (active). In the case of `CC(C)c1nc2ccccn2c1NC1CCCCC1`, the AC50 is 14.1 µM (active). In the case of `CCOC(=O)c1cnc(-c2ccccc2)nc1Oc1cccc(Cl)c1`, the “activity, negative = inhibition” value is -19.3%. In the case of `COc1cccc(Cn2c(=O)c(CCc3ccccc3)nc3cnc(N4CCNCC4)nc32)c1`, the AC50 was 15.8 µM (active). For `Cn1c(-c2sccc2OCc2ccccc2)n[nH]c1=S`, the “activity, negative = inhibition” value is 19.7%.

For the compound `CCCCCCCCCCCCC/C=C\[C@@H](O)[C@@H](N)CO`, the “activity, negative = inhibition” value is -9.6%. On to `COC(=O)C/C=C\[C@H](C)[C@H](CO)NS(=O)(=O)c1ccc(C)cc1`, for which the “activity, negative = inhibition” value is -5.02% [at 11.4 µM]. As for `O=[N+]([O-])c1ccccc1N=Nc1c(O)[nH]c2ccc(S(=O)(=O)O)cc12`, the activity, negative = inhibition is -6.01% [at 11.4 µM]. Take `CCOc1ccc(-n2ccnc2SCC(=O)Nc2nnc(C)s2)cc1`: the AC50 is 14.1 µM (active).

As for `CS(=O)(=O)Nc1cccc(-c2nc(N3CCOCC3)c3ccccc3n2)c1`, the AC50 is 1.58 µM (active).

Turning to `Cc1sc(NC(=O)c2ccco2)c(C(c2ccncc2)N2CCOCC2)c1C` (stereo not given), the concentration at half-maximal activity (AC50) is 3.16 µM (active).

In the case of `Cc1nn(-c2ccccc2)c(Cl)c1/C=N/NC(=O)c1ccco1`, the “activity, negative = inhibition” value is 6.52%. In the case of `Cc1ccccc1OCCNC(=O)c1ccccc1Sc1ccccc1C#N`, the AC50 is 14.1 µM (active). Turning to `NC(N)=N/N=C\c1ccc(C2CCNCC2)cc1`, the activity, negative = inhibition is -4.2% [at 11.4 µM]. With `O=C(NCCOC(=O)c1ccc(C(=O)OCCNC(=O)c2cccnc2)s1)c1cccnc1`, the AC50 is 2.51 µM (active). As to `CCOC(=O)N/N=C/c1ccc(C)o1`, the “activity, negative = inhibition” value is -15.3%. Take `CCN1C(=O)C(O)(C2COC(C)(C)CC2=O)c2ccccc21` (stereo not given): the “activity, negative = inhibition” value was -1.6%.

Consider `NC(=S)Nc1cc2ccccc2c2ccccc12`, for which the half-maximal activity concentration (AC50) was 15.8 µM (active).

`O=C(Nc1ccccc1)c1cc(-c2ccccc2Cl)no1`: the “activity, negative = inhibition” value is -22.5%. Turning to `CC(C)c1ccc(/C(C(=O)O)=C(\O)C(=O)O)cc1`, the activity, negative = inhibition is -12.9% [at 11.4 µM]. Turning to `N[C@@](CC(=O)O)(Cc1ccccc1)C(=O)O`, the activity, negative = inhibition is -4.69% [at 11.4 µM]. In the case of `Cc1ccc(C(OC(=O)c2ccco2)C(=O)NC2CCCCC2)cc1` (stereo not given), the activity, negative = inhibition was -11.1% [at 2.29 µM]. On to `CC1=CC(=C2C(=O)c3ccccc3C2=O)C=C(C)N1Cc1ccco1`, for which the AC50 was 14.1 µM (active). For the compound `C=CCN1C(=O)CN=C1Nc1ccccc1`, the “activity, negative = inhibition” value is -22.2%. Take `CCCCNC(=O)Cc1coc2ccc3ccccc3c12`: the concentration at half-maximal activity (AC50) was 4.47 µM (active).

`c1cncc(-c2cc(NCc3cccs3)ncn2)c1`: the AC50 was 2.51 µM (active).

On to `O=C(c1ccc(F)cc1)C1CCN(C(=S)Nc2ccccc2)CC1`, for which the half-maximal activity concentration (AC50) was 10 µM (active). Same read-out and setting: the value for `O=C(CSc1nc2ccccc2c(=O)n1NC(=O)c1ccccc1)c1ccc(Cl)cc1` was 14.1 µM (active). With `CC(C)NC[C@@H](O)COc1ccccc1-n1cccc1`, the “activity, negative = inhibition” value is -14.7%. As for `O=C1CC(c2ccc3c(c2)OCO3)CN1` (stereo not given), the activity, negative = inhibition is -2.08% [at 2.29 µM]. Turning to `C[C@H](CN(C)C)C(=O)c1ccccc1C(=O)O`, the activity, negative = inhibition was -12.4% [at 11.4 µM].
